Hits are enriched below; roughly 3.1% of the tested compounds scored in any of these assays.
Peg3 promoter: Peg3 promoter-driven luciferase inhibitors, primary screen, cell-based, HeLa, luciferase luminescence; HeLa PEG-Prom luciferase reporter, overnight; inhibition, % at 20 µM; actives 1.7% (n = 360,000); AID 588405, 2011;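 active = inhibition of at least 50% at 20 µM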
TRAIL sens C8: viability loss with TRAIL in NB7+C8 cells, primary screen, TRAIL sensitizer project, cell-based, ATPlite luminescence. inhibition (viability loss, TRAIL sensitization), % at 10 µM. actives 1% (n = 360,000). AID 624354, 2012;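 active = compounds causing at least 50% loss of cell viability in the single-dose screen, relative to plate controls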
HIF-2a inh: HIF-2a reporter inhibitors, primary screen, luminescence, 786-0 RCC cells; 786-0 RCC cells HIF-2a reporter, luciferase luminescence, overnight; inhibition, % at 18.8 µM; actives 0.72% (n = 360,000); AID 624352, 2012;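 active = inhibition of the luminescence signal of 40% or more relative to plate controls, in a single-dose primary screen at 18.75 µM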
CF NFkB block: inhibitors of PAF-induced NF-kB signaling, primary screen, cell-based, GFP fluorescence, uHTS; KKLEB NF-kB-GFP reporter, GFP fluorescence overnight; inhibition, % at 5 µM; actives 0.86% (n = 360,000); AID 588850, 2011;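 active = at least 50% inhibition at 5 µM, scaled per plate between neutral and stimulator controls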;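 also: PAF is a Pseudomonas aeruginosa culture filtrate used as stimulus; plate controls were PAF-stimulated DMSO wells for no effect and unstimulated DMSO wells for full effect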
KKLEB cytotox: cytotoxicity in KKLEB CF airway cells, primary screen, cytotoxicity control for CF NF-kB inhibitor project, cell-based, uHTS, fluorescence assay plates. KKLEB CF airway cells viability, ATPlite luminescence, overnight; stronger effect = lower value; cells stimulated with P. aeruginosa culture filtrate. AID 602141, 2011. activity change (cytotoxicity), % at 5 µM. actives 0.36% (n = 360,000);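 active = corrected activity change at or below -50% at 5 µM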
PPC-1+TRAIL kill: compounds killing PPC-1 cancer cells with TRAIL present, primary screen, TRAIL potentiator project, ATPLite luminescence, uHTS; PPC-1 cells + TRAIL, ATPLite viability luminescence; cell killing (% activity), % at 4 µM or 5 µM; actives 0.41% (n = 220,000); AID 1443, 2008;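 active = cell killing above 50% in the first pass at 4 µM, then a duplicate retest at 5 µM averaging 50% or more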;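 also: plate controls were cells with TRAIL plus DMSO for no effect and medium-only wells lacking cells for full effect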
An asterisk follows results filed as active.

`O=C(c1ccc(Cl)cc1Cl)N1CCc2ccccc21` gave Peg3 promoter 6, TRAIL sens C8 3, HIF-2a inh -10, CF NFkB block -12 and KKLEB cytotox -6.
`Cn1c(=NC(=O)CCl)sc2ccccc21` gave Peg3 promoter 35, TRAIL sens C8 94*, HIF-2a inh -81, CF NFkB block 94*, KKLEB cytotox -86* and PPC-1+TRAIL kill 12.
For O=C(NCC(O)c1nc2ccccc2[nH]1)c1cc2ccccc2[nH]1 (stereo not drawn) the results were Peg3 promoter -7, TRAIL sens C8 -22, HIF-2a inh 21, CF NFkB block -5 and KKLEB cytotox 9.
Screening CCOc1ccc(C(=O)Nc2ccc3[nH]ncc3c2)cc1 returned Peg3 promoter -190, TRAIL sens C8 72*, HIF-2a inh -169, CF NFkB block 3 and KKLEB cytotox -12.
CC1CN(S(=O)(=O)c2cccc(C(=O)NCC(c3cccs3)N3CCOCC3)c2)CC(C)O1 (stereo not drawn) was read as Peg3 promoter 9, TRAIL sens C8 4, HIF-2a inh 6, CF NFkB block 18 and KKLEB cytotox 8.
`CC(C)(C)C(=O)N1CCN(c2ccc3c(c2)C2CC3CCN2C(=O)OCc2ccccc2)CC1` (stereo not drawn) gave Peg3 promoter -80, TRAIL sens C8 27, HIF-2a inh -118, CF NFkB block -4 and KKLEB cytotox -4.
CCOC(=O)C1CCN(C(=O)C2CC(=O)N(c3ccc4c(c3)OCCO4)C2)CC1 (stereo not drawn) was read as Peg3 promoter 13, TRAIL sens C8 18, HIF-2a inh -2, CF NFkB block -4 and KKLEB cytotox 15.
Screening NC(=O)c1ccsc1NC(=O)COC(=O)/C=C/c1ccc([N+](=O)[O-])cc1 returned Peg3 promoter 17, TRAIL sens C8 16, HIF-2a inh 6, CF NFkB block 13, KKLEB cytotox -4 and PPC-1+TRAIL kill -9.
`CCC(=O)OCC(=O)C1(OC(=O)CC)[C@H](C)C[C@H]2[C@H]3[C@H]([C@@H](O)C[C@@]21C)[C@@]1(C)C=CC(=O)C=C1C[C@H]3Cl` (stereo partly drawn) gave Peg3 promoter -9, TRAIL sens C8 6, HIF-2a inh 28, CF NFkB block 69* and KKLEB cytotox 32.
Screening CC[C@H](C)[C@@H]1NC(=O)[C@@H](CC(C)C)NC(=O)[C@H](C(C)C)NC(=O)[C@H]2CSSC[C@H](NC1=O)C(=O)N2 returned Peg3 promoter 98*, TRAIL sens C8 94*, HIF-2a inh 96*, CF NFkB block 82* and KKLEB cytotox -106*.
Cc1ccc(Nc2nnc(SCC(=O)NCCN3C(=O)CSC3=O)s2)cc1C was read as Peg3 promoter -114, TRAIL sens C8 53*, HIF-2a inh -131, CF NFkB block -1, KKLEB cytotox -5 and PPC-1+TRAIL kill 48.
Screening CCOC(=O)c1c(C)sc2c1N(C(=O)CCl)c1cc(Cl)ccc1S2 returned Peg3 promoter 87*, TRAIL sens C8 55*, HIF-2a inh 91*, CF NFkB block 69*, KKLEB cytotox -76* and PPC-1+TRAIL kill 5.
For Fc1ccc(-c2nc3c4ccccc4ccn3c2Cc2cccc(Cl)c2)cc1 the results were Peg3 promoter -55, TRAIL sens C8 16, HIF-2a inh -61, CF NFkB block 13 and KKLEB cytotox -13.
`CC(C)[C@H](NC(=O)c1c(F)cccc1F)C(=O)OCC(=O)NNC(=O)c1ccccc1` gave Peg3 promoter -2, TRAIL sens C8 -21, HIF-2a inh 1, CF NFkB block -11 and KKLEB cytotox 0.
For Nc1c(C(O)(C(F)(F)F)C(F)(F)F)cc(C(O)(C(F)(F)F)C(F)(F)F)c2ccccc12 the results were Peg3 promoter 34, TRAIL sens C8 5, HIF-2a inh 41*, CF NFkB block 2, KKLEB cytotox -8 and PPC-1+TRAIL kill 10.
Nc1ccccc1C=C1Cc2ccccc2C1=O was read as Peg3 promoter -244, TRAIL sens C8 48*, HIF-2a inh -211, CF NFkB block -59 and KKLEB cytotox -7.
CC(C)=C1C2CCC1C1C(=O)N(NC(=O)COc3ccc(C(C)(C)C)cc3)C(=O)C21 (stereo not drawn) was read as Peg3 promoter 55*, TRAIL sens C8 5, HIF-2a inh 13, CF NFkB block 7, KKLEB cytotox -3 and PPC-1+TRAIL kill -8.
COc1cc(/C=C2/SC(=S)N(CC(=O)O)C2=O)ccc1OC(=O)c1ccco1 was read as Peg3 promoter -11, TRAIL sens C8 27, HIF-2a inh 1, CF NFkB block 1 and KKLEB cytotox 8.
For O=C(COC(=O)COc1ccc(Br)cc1)NC1CCS(=O)(=O)C1 (stereo not drawn) the results were Peg3 promoter -2, TRAIL sens C8 -10, HIF-2a inh 1, CF NFkB block -14 and KKLEB cytotox 2.
For O=C1/C(=C\c2ccc(Cl)cc2)CCC1CNc1ccc(Cl)cc1 (stereo not drawn) the results were Peg3 promoter 89*, TRAIL sens C8 15, HIF-2a inh 0, CF NFkB block -30 and KKLEB cytotox 30.
For Cc1ccc(Cl)cc1NC(=O)c1ccc(CSc2nnnn2C)cc1 the results were Peg3 promoter -19, TRAIL sens C8 12, HIF-2a inh -27, CF NFkB block 4, KKLEB cytotox -2 and PPC-1+TRAIL kill -16.
O=C(Nc1ccc2c(c1)OCO2)c1cnn2c(C(F)(F)F)cc(-c3ccco3)nc12 was read as Peg3 promoter 6, TRAIL sens C8 -4, HIF-2a inh -4, CF NFkB block 42, KKLEB cytotox -34 and PPC-1+TRAIL kill 14.
`Cc1nn(CCc2nn[nH]n2)c2nc(-c3ccc(C4CCCCC4)cc3)cc(C(F)(F)F)c12` gave Peg3 promoter 24, TRAIL sens C8 13, HIF-2a inh 12, CF NFkB block 76*, KKLEB cytotox -57* and PPC-1+TRAIL kill 26.
Screening CCCCSC(=S)NC1CCS(=O)(=O)C1 (stereo not drawn) returned Peg3 promoter 18, TRAIL sens C8 8, HIF-2a inh 32, CF NFkB block 40, KKLEB cytotox -11 and PPC-1+TRAIL kill 31.
For COc1ccccc1-c1sc2cc3c(cc2c1-c1ccc(OCCN2CCCCC2)cc1)OCO3 the results were Peg3 promoter 100*, TRAIL sens C8 30, HIF-2a inh 22, CF NFkB block 25 and KKLEB cytotox -28.
Screening O=C(NCC(=O)N1CCN(S(=O)(=O)c2ccccc2C(F)(F)F)CC1)c1sc2ccccc2c1Cl returned Peg3 promoter 11, TRAIL sens C8 30, HIF-2a inh 5, CF NFkB block 48 and KKLEB cytotox -55*.
`O=C(O)c1cc(/C=C/c2ccc(N3CCOCC3)c([N+](=O)[O-])c2)nc2ccccc12` gave Peg3 promoter -39, TRAIL sens C8 64*, HIF-2a inh -68, CF NFkB block -15, KKLEB cytotox 8 and PPC-1+TRAIL kill 43.
Screening O=C(Nc1nc2c(Cl)cccc2s1)c1ccc([N+](=O)[O-])o1 returned Peg3 promoter -12, TRAIL sens C8 5, HIF-2a inh -154, CF NFkB block -25 and KKLEB cytotox 1.
For CCN(CC)CCOC(=O)c1ccc(NC(=O)CCCN2C(=O)S/C(=C/c3ccc(OC)cc3)C2=S)cc1 the results were Peg3 promoter 108*, TRAIL sens C8 8, HIF-2a inh 79*, CF NFkB block 29 and KKLEB cytotox -1.
